In publication PMC11006913:
Numbering of substitutions follows the chain as printed.

Assays:
Assay in all cases: PBM; 200 nM protein, PBS
Conditions in all cases: dsDNA, one strand shown
SIX6 [1] = target: T1, SIX6 (Homo sapiens, UniProt O95475 114-200, L167I)
T1 sequence: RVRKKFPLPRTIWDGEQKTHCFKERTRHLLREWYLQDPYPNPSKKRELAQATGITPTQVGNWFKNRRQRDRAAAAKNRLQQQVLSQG

SIX6 [2] = target: T2, SIX6 (Homo sapiens, UniProt O95475 114-200, L143V)
T2 sequence: T1 sequence with L30V, I54L

SIX6 [3] = target: T3, SIX6 (Homo sapiens, UniProt O95475 114-200, H141N)
T3 sequence: T1 sequence with H28N, I54L

SIX6 [4] = target: T4, SIX6 (Homo sapiens, UniProt O95475 114-200, T165P)
T4 sequence: T1 sequence with T52P, I54L

SIX6 [5] = target: T5, SIX6 (Homo sapiens, UniProt O95475 114-200, L167M)
T5 sequence: T1 sequence with I54M

SIX6 [6] = target: T6, SIX6 (Homo sapiens, UniProt O95475 114-200, L143M)
T6 sequence: T1 sequence with L30M, I54L

SIX6 [7] = target: T7, SIX6 (Homo sapiens, UniProt O95475 114-200, L143I)
T7 sequence: T1 sequence with L30I, I54L

SIX6 [8] = target: T8, SIX6 (Homo sapiens, UniProt O95475 114-200, T165G)
T8 sequence: T1 sequence with T52G, I54L

SIX6 [9] = target: T9, SIX6 (Homo sapiens, UniProt O95475 114-200, T139Q)
T9 sequence: T1 sequence with T26Q, I54L

SIX6 [10] = target: T10, SIX6 (Homo sapiens, UniProt O95475 114-200, T165A)
T10 sequence: T1 sequence with T52A, I54L

SIX6 [11] = target: T11, SIX6 (Homo sapiens, UniProt O95475 114-200, L167V)
T11 sequence: T1 sequence with I54V

SIX6 [12] = target: T12, SIX6 (Homo sapiens, UniProt O95475 114-200)
T12 sequence: T1 sequence with I54L

SIX6 [13] = target: T13, SIX6 (Homo sapiens, UniProt O95475 114-200, T165I)
T13 sequence: T1 sequence with T52I, I54L

Sequence | binding signal (SIX6 [1]) | binding signal (SIX6 [2]) | binding signal (SIX6 [3]) | binding signal (SIX6 [4]) | binding signal (SIX6 [5]) | binding signal (SIX6 [6]) | binding signal (SIX6 [7]) | binding signal (SIX6 [8]) | binding signal (SIX6 [9]) | binding signal (SIX6 [10]) | binding signal (SIX6 [11]) | binding signal (SIX6 [12]) | binding signal (SIX6 [13])
ATACGATA | 11.1 upbm affinity estimate (log intensity, higher = more binding, comparable within an allelic series) | 10.4 upbm affinity estimate (log intensity, higher = more binding, comparable within an allelic series) | 11 upbm affinity estimate (log intensity, higher = more binding, comparable within an allelic series) | 9.94 upbm affinity estimate (log intensity, higher = more binding, comparable within an allelic series) | 10.6 upbm affinity estimate (log intensity, higher = more binding, comparable within an allelic series) | 10.9 upbm affinity estimate (log intensity, higher = more binding, comparable within an allelic series) | 10.4 upbm affinity estimate (log intensity, higher = more binding, comparable within an allelic series) | 11.2 upbm affinity estimate (log intensity, higher = more binding, comparable within an allelic series) | 11.2 upbm affinity estimate (log intensity, higher = more binding, comparable within an allelic series) | 11 upbm affinity estimate (log intensity, higher = more binding, comparable within an allelic series) | 10.9 upbm affinity estimate (log intensity, higher = more binding, comparable within an allelic series) | 10.9 upbm affinity estimate (log intensity, higher = more binding, comparable within an allelic series) | 10.8 upbm affinity estimate (log intensity, higher = more binding, comparable within an allelic series)
GATATACC | 11.1 upbm affinity estimate (log intensity, higher = more binding, comparable within an allelic series) | 10.4 upbm affinity estimate (log intensity, higher = more binding, comparable within an allelic series) | 11.2 upbm affinity estimate (log intensity, higher = more binding, comparable within an allelic series) | 9.81 upbm affinity estimate (log intensity, higher = more binding, comparable within an allelic series) | 10.9 upbm affinity estimate (log intensity, higher = more binding, comparable within an allelic series) | 11 upbm affinity estimate (log intensity, higher = more binding, comparable within an allelic series) | 10.5 upbm affinity estimate (log intensity, higher = more binding, comparable within an allelic series) | 11.1 upbm affinity estimate (log intensity, higher = more binding, comparable within an allelic series) | 11.2 upbm affinity estimate (log intensity, higher = more binding, comparable within an allelic series) | 11.1 upbm affinity estimate (log intensity, higher = more binding, comparable within an allelic series) | 10.9 upbm affinity estimate (log intensity, higher = more binding, comparable within an allelic series) | 11 upbm affinity estimate (log intensity, higher = more binding, comparable within an allelic series) | 11.1 upbm affinity estimate (log intensity, higher = more binding, comparable within an allelic series)
TAGTATCA | 11.3 upbm affinity estimate (log intensity, higher = more binding, comparable within an allelic series) | 10.6 upbm affinity estimate (log intensity, higher = more binding, comparable within an allelic series) | 11.1 upbm affinity estimate (log intensity, higher = more binding, comparable within an allelic series) | 10 upbm affinity estimate (log intensity, higher = more binding, comparable within an allelic series) | 10.8 upbm affinity estimate (log intensity, higher = more binding, comparable within an allelic series) | 11 upbm affinity estimate (log intensity, higher = more binding, comparable within an allelic series) | 10.4 upbm affinity estimate (log intensity, higher = more binding, comparable within an allelic series) | 11.3 upbm affinity estimate (log intensity, higher = more binding, comparable within an allelic series) | 11.3 upbm affinity estimate (log intensity, higher = more binding, comparable within an allelic series) | 11.2 upbm affinity estimate (log intensity, higher = more binding, comparable within an allelic series) | 11.1 upbm affinity estimate (log intensity, higher = more binding, comparable within an allelic series) | 11 upbm affinity estimate (log intensity, higher = more binding, comparable within an allelic series) | 11 upbm affinity estimate (log intensity, higher = more binding, comparable within an allelic series)
AGTTCGGG | 8.99 upbm affinity estimate (log intensity, higher = more binding, comparable within an allelic series) | 9 upbm affinity estimate (log intensity, higher = more binding, comparable within an allelic series) | 8.96 upbm affinity estimate (log intensity, higher = more binding, comparable within an allelic series) | 9.14 upbm affinity estimate (log intensity, higher = more binding, comparable within an allelic series) | 9.03 upbm affinity estimate (log intensity, higher = more binding, comparable within an allelic series) | 9.18 upbm affinity estimate (log intensity, higher = more binding, comparable within an allelic series) | 9.05 upbm affinity estimate (log intensity, higher = more binding, comparable within an allelic series) | 9.12 upbm affinity estimate (log intensity, higher = more binding, comparable within an allelic series) | 9.14 upbm affinity estimate (log intensity, higher = more binding, comparable within an allelic series) | 8.95 upbm affinity estimate (log intensity, higher = more binding, comparable within an allelic series) | 8.74 upbm affinity estimate (log intensity, higher = more binding, comparable within an allelic series) | 9.05 upbm affinity estimate (log intensity, higher = more binding, comparable within an allelic series) | 8.91 upbm affinity estimate (log intensity, higher = more binding, comparable within an allelic series)
GATCGATA | 11 upbm affinity estimate (log intensity, higher = more binding, comparable within an allelic series) | 10.3 upbm affinity estimate (log intensity, higher = more binding, comparable within an allelic series) | 11 upbm affinity estimate (log intensity, higher = more binding, comparable within an allelic series) | 9.87 upbm affinity estimate (log intensity, higher = more binding, comparable within an allelic series) | 10.5 upbm affinity estimate (log intensity, higher = more binding, comparable within an allelic series) | 10.8 upbm affinity estimate (log intensity, higher = more binding, comparable within an allelic series) | 10.4 upbm affinity estimate (log intensity, higher = more binding, comparable within an allelic series) | 11 upbm affinity estimate (log intensity, higher = more binding, comparable within an allelic series) | 11.2 upbm affinity estimate (log intensity, higher = more binding, comparable within an allelic series) | 10.9 upbm affinity estimate (log intensity, higher = more binding, comparable within an allelic series) | 10.8 upbm affinity estimate (log intensity, higher = more binding, comparable within an allelic series) | 10.9 upbm affinity estimate (log intensity, higher = more binding, comparable within an allelic series) | 10.8 upbm affinity estimate (log intensity, higher = more binding, comparable within an allelic series)
AGTATCAC | 11.3 upbm affinity estimate (log intensity, higher = more binding, comparable within an allelic series) | 10.3 upbm affinity estimate (log intensity, higher = more binding, comparable within an allelic series) | 11.2 upbm affinity estimate (log intensity, higher = more binding, comparable within an allelic series) | 9.74 upbm affinity estimate (log intensity, higher = more binding, comparable within an allelic series) | 10.6 upbm affinity estimate (log intensity, higher = more binding, comparable within an allelic series) | 11 upbm affinity estimate (log intensity, higher = more binding, comparable within an allelic series) | 10.3 upbm affinity estimate (log intensity, higher = more binding, comparable within an allelic series) | 11.3 upbm affinity estimate (log intensity, higher = more binding, comparable within an allelic series) | 11.3 upbm affinity estimate (log intensity, higher = more binding, comparable within an allelic series) | 11.3 upbm affinity estimate (log intensity, higher = more binding, comparable within an allelic series) | 11 upbm affinity estimate (log intensity, higher = more binding, comparable within an allelic series) | 11 upbm affinity estimate (log intensity, higher = more binding, comparable within an allelic series) | 11 upbm affinity estimate (log intensity, higher = more binding, comparable within an allelic series)
CGGCCCAA | 9.05 upbm affinity estimate (log intensity, higher = more binding, comparable within an allelic series) | 8.91 upbm affinity estimate (log intensity, higher = more binding, comparable within an allelic series) | 9.04 upbm affinity estimate (log intensity, higher = more binding, comparable within an allelic series) | 8.99 upbm affinity estimate (log intensity, higher = more binding, comparable within an allelic series) | 9.02 upbm affinity estimate (log intensity, higher = more binding, comparable within an allelic series) | 8.96 upbm affinity estimate (log intensity, higher = more binding, comparable within an allelic series) | 8.94 upbm affinity estimate (log intensity, higher = more binding, comparable within an allelic series) | 9.03 upbm affinity estimate (log intensity, higher = more binding, comparable within an allelic series) | 9.14 upbm affinity estimate (log intensity, higher = more binding, comparable within an allelic series) | 8.99 upbm affinity estimate (log intensity, higher = more binding, comparable within an allelic series) | 8.99 upbm affinity estimate (log intensity, higher = more binding, comparable within an allelic series) | 8.99 upbm affinity estimate (log intensity, higher = more binding, comparable within an allelic series) | 9.03 upbm affinity estimate (log intensity, higher = more binding, comparable within an allelic series)
CTATATCA | 11.2 upbm affinity estimate (log intensity, higher = more binding, comparable within an allelic series) | 10.4 upbm affinity estimate (log intensity, higher = more binding, comparable within an allelic series) | 11.2 upbm affinity estimate (log intensity, higher = more binding, comparable within an allelic series) | 9.95 upbm affinity estimate (log intensity, higher = more binding, comparable within an allelic series) | 10.7 upbm affinity estimate (log intensity, higher = more binding, comparable within an allelic series) | 11 upbm affinity estimate (log intensity, higher = more binding, comparable within an allelic series) | 10.4 upbm affinity estimate (log intensity, higher = more binding, comparable within an allelic series) | 11.1 upbm affinity estimate (log intensity, higher = more binding, comparable within an allelic series) | 11.1 upbm affinity estimate (log intensity, higher = more binding, comparable within an allelic series) | 11 upbm affinity estimate (log intensity, higher = more binding, comparable within an allelic series) | 10.9 upbm affinity estimate (log intensity, higher = more binding, comparable within an allelic series) | 10.9 upbm affinity estimate (log intensity, higher = more binding, comparable within an allelic series) | 11.1 upbm affinity estimate (log intensity, higher = more binding, comparable within an allelic series)
ATACCCAT | 10.6 upbm affinity estimate (log intensity, higher = more binding, comparable within an allelic series) | 10.1 upbm affinity estimate (log intensity, higher = more binding, comparable within an allelic series) | 10.6 upbm affinity estimate (log intensity, higher = more binding, comparable within an allelic series) | 9.74 upbm affinity estimate (log intensity, higher = more binding, comparable within an allelic series) | 10.4 upbm affinity estimate (log intensity, higher = more binding, comparable within an allelic series) | 10.6 upbm affinity estimate (log intensity, higher = more binding, comparable within an allelic series) | 10.1 upbm affinity estimate (log intensity, higher = more binding, comparable within an allelic series) | 10.7 upbm affinity estimate (log intensity, higher = more binding, comparable within an allelic series) | 10.8 upbm affinity estimate (log intensity, higher = more binding, comparable within an allelic series) | 10.5 upbm affinity estimate (log intensity, higher = more binding, comparable within an allelic series) | 10.4 upbm affinity estimate (log intensity, higher = more binding, comparable within an allelic series) | 10.6 upbm affinity estimate (log intensity, higher = more binding, comparable within an allelic series) | 10.4 upbm affinity estimate (log intensity, higher = more binding, comparable within an allelic series)
TGATACCA | 11.3 upbm affinity estimate (log intensity, higher = more binding, comparable within an allelic series) | 10.5 upbm affinity estimate (log intensity, higher = more binding, comparable within an allelic series) | 11.3 upbm affinity estimate (log intensity, higher = more binding, comparable within an allelic series) | 9.8 upbm affinity estimate (log intensity, higher = more binding, comparable within an allelic series) | 10.7 upbm affinity estimate (log intensity, higher = more binding, comparable within an allelic series) | 11 upbm affinity estimate (log intensity, higher = more binding, comparable within an allelic series) | 10.6 upbm affinity estimate (log intensity, higher = more binding, comparable within an allelic series) | 11.5 upbm affinity estimate (log intensity, higher = more binding, comparable within an allelic series) | 11.3 upbm affinity estimate (log intensity, higher = more binding, comparable within an allelic series) | 11.4 upbm affinity estimate (log intensity, higher = more binding, comparable within an allelic series) | 11.1 upbm affinity estimate (log intensity, higher = more binding, comparable within an allelic series) | 11.2 upbm affinity estimate (log intensity, higher = more binding, comparable within an allelic series) | 11.1 upbm affinity estimate (log intensity, higher = more binding, comparable within an allelic series)
GATACCTA | 11.1 upbm affinity estimate (log intensity, higher = more binding, comparable within an allelic series) | 10.3 upbm affinity estimate (log intensity, higher = more binding, comparable within an allelic series) | 11.1 upbm affinity estimate (log intensity, higher = more binding, comparable within an allelic series) | 9.79 upbm affinity estimate (log intensity, higher = more binding, comparable within an allelic series) | 10.6 upbm affinity estimate (log intensity, higher = more binding, comparable within an allelic series) | 11.1 upbm affinity estimate (log intensity, higher = more binding, comparable within an allelic series) | 10.4 upbm affinity estimate (log intensity, higher = more binding, comparable within an allelic series) | 11.2 upbm affinity estimate (log intensity, higher = more binding, comparable within an allelic series) | 11.2 upbm affinity estimate (log intensity, higher = more binding, comparable within an allelic series) | 11.1 upbm affinity estimate (log intensity, higher = more binding, comparable within an allelic series) | 10.9 upbm affinity estimate (log intensity, higher = more binding, comparable within an allelic series) | 11 upbm affinity estimate (log intensity, higher = more binding, comparable within an allelic series) | 10.9 upbm affinity estimate (log intensity, higher = more binding, comparable within an allelic series)
